Results on 1 compound are retold here after PubChem BioAssay AID652097 (National Center for Advancing Translational Sciences (NCATS), 2013).

Calls of active or inactive are those of the source.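 How the source made its calls: active means microscopy shows reduced glucosylceramide buildup in Gaucher patient macrophages after treatment; inactive means no reduction in glucosylceramide buildup seen.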

The nature of the assay: Extended Characterization of Activators of N370S glucocerebrosidase as a Potential Chaperone Treatment of Gaucher Disease: GC accumulation. The following applies: N370S Gaucher macrophages, immunofluorescence microscopy. The text has this: Glucocerebrosidase (GCase) catalyzes the hydrolysis of beta-glucocerebroside (GC) to glucose and ceramide in lysosomes. Mutations in the glucocerebrosidase gene result in Gaucher disease, an autosomal recessive lysosomal storage disorder. Many of the mutations encountered in patients with Gaucher disease are missense alterations that may cause misfolding, decreased stability and/or mistrafficking of this lysosomal protein. […] These inhibitors include iminosugar analogs and other inhibitors that were discovered as part of previous work. However, the enhancement of enzyme activity by the chaperone action of an enzyme inhibitor must be balanced against the direct inhibition of the enzyme. […] In this extended characterization of our probe, we have further characterized the activity of probes in relevant models of Gaucher disease. This assay attempts to quantitate translocated glucocerebrosidase protein in patient-derived macrophages following extended compound incubation. NIH Chemical Genomics Center [NCGC] NIH Molecular Libraries Probe Production Centers Network [MLPCN] MLPCN Grant: MH086442 Assay Submitter (PI): Ellen Sidransky, NHGRI
Macrophages derived from N370S/N370S Gaucher patients and a control were seeded in Lab-Tek 4 chamber slides (Fisher Scientific, Pittsburgh, PA). After compound treatment, cells were fixed in 3% paraformaldehyde. […]
As to `C#Cc1ccc(NC(=O)c2cnn3c(C)cc(C)nc23)cc1`, the outcome is “active; decreased”.
